Test systems include EKVX NSCLC; SN12C renal; UO-31 renal; TK-10 renal; ACHN renal; CCRF-CEM leukemia; MOLT-4 leukemia; SR leukemia; RPMI-8226 leukemia; OVCAR-8 ovarian; OVCAR-5 ovarian; OVCAR-4 ovarian; SK-OV-3 ovarian; IGROV1 ovarian; OVCAR-3 ovarian; HS 578T breast; NCI/ADR-RES ovarian; T-47D breast; A498 renal; CAKI-1 renal.
Assay in all cases: NCI-60 one-dose screen, 48 h (100 = growth as untreated, 0 = no growth, -100 = all killed)
Common to all, as to conditions: 10 µM unless noted

About 83,000 compounds went through this panel and 20% of them were active in at least one assay; those are over-represented in the sample as a whole.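 Cells were grown in 96-well plates and exposed to the test compound at a single concentration for 48 hours; results are reported as percent growth, with values below 10 considered active.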 Values without a mark were called inactive. Active and inactive are the calls of the source.

In PubChem BioAssay (NCI) one finds growth data, which are given here for seven compounds.

On to `Cn1ccnc1C(=O)/C=C/c1ccc(NC(=O)Nc2ccccc2)cc1`, for which the growth with EKVX NSCLC was 16.5%; in the experiment with SN12C renal, 45.6%; with UO-31 renal, 40.7%; in the experiment with TK-10 renal, 85.9%; in the experiment with ACHN renal, 26.8%; with CCRF-CEM leukemia, 7.34% (active). Besides, the growth in the experiment with MOLT-4 leukemia was 4.35% (active); in the experiment on SR leukemia it was -3.08% (active); in the experiment with RPMI-8226 leukemia, 8.95% (active); in the experiment with OVCAR-8 ovarian it was -1.17% (active); in the experiment on OVCAR-5 ovarian it was 14.8%; with OVCAR-4 ovarian it was 42.7%. Moreover, the growth in the experiment with SK-OV-3 ovarian is 13.3%; in the experiment with IGROV1 ovarian, 19.2%; with OVCAR-3 ovarian, 6.45% (active); in the experiment on HS 578T breast, 5.48% (active); with NCI/ADR-RES ovarian, 22.2%; in the experiment on T-47D breast it was 15.7%.
As for `C/C(=N/NC(N)=S)c1ccc(Nc2nc(SCC(C)C)nc(-c3ccc(F)cc3)c2C#N)cc1`, the growth in the experiment with EKVX NSCLC is -0.0417% (active); in the experiment on SN12C renal it was 12.7%; in the experiment on UO-31 renal, 0.28% (active); in the experiment with TK-10 renal, 8.09% (active); in the experiment with ACHN renal, 12.5%; in the experiment on A498 renal it was 15.9%. Besides, the growth in the experiment on CCRF-CEM leukemia was 51.7%; with MOLT-4 leukemia, 44.4%; in the experiment on SR leukemia, 42.8%; with RPMI-8226 leukemia it was 34.2%; in the experiment with OVCAR-8 ovarian, -3.63% (active); with OVCAR-5 ovarian, 29.2%. Besides, the growth in the experiment on OVCAR-4 ovarian is 26.5%; in the experiment on SK-OV-3 ovarian, 28.9%; in the experiment with IGROV1 ovarian, 21.2%; in the experiment on OVCAR-3 ovarian it was -19.5% (active); in the experiment on HS 578T breast it was 4% (active); with NCI/ADR-RES ovarian, -14.6% (active). In addition, the growth in the experiment on T-47D breast is 21.6%.
For `CN(C)c1ccc(-c2c(NC(C)(C)C)nc3c(OCCc4ccccc4)cccn23)cc1`, the growth in the experiment on EKVX NSCLC was 8.16% (active); in the experiment with SN12C renal, 12.5%; in the experiment with UO-31 renal, 4.11% (active); with TK-10 renal, 52.1%; with ACHN renal, 17.7%; in the experiment with A498 renal, 24.5%. Besides, the growth in the experiment with CCRF-CEM leukemia is 5.5% (active); with MOLT-4 leukemia, 1.16% (active); in the experiment with SR leukemia, -0.837% (active); with RPMI-8226 leukemia, -27.5% (active); with OVCAR-8 ovarian, 18.7%; with OVCAR-5 ovarian, 21.5%. Further, the growth with OVCAR-4 ovarian is 31.3%; in the experiment on SK-OV-3 ovarian, 8.93% (active); in the experiment on IGROV1 ovarian it was 23.3%; in the experiment on OVCAR-3 ovarian it was 20.2%; in the experiment on HS 578T breast, 23.8%; with NCI/ADR-RES ovarian, 4.77% (active). For the same compound, the growth in the experiment with T-47D breast is 10.1%.
As to `O=C(CCN1C(=O)/C(=C/c2ccccc2F)SC1=S)N1CCOCC1`, the growth in the experiment on EKVX NSCLC is 86.8%; in the experiment on SN12C renal it was 73.9%; in the experiment on UO-31 renal, 67.6%; in the experiment on ACHN renal, 62.2%; with CAKI-1 renal, 84.7%; in the experiment on A498 renal, 111%. The growth in the experiment on CCRF-CEM leukemia was 53.3%; with MOLT-4 leukemia, 89.9%; with SR leukemia it was 46.7%; with OVCAR-8 ovarian, 99.6%; in the experiment with OVCAR-5 ovarian, 94.2%; with OVCAR-4 ovarian, 99.1%. Also, the growth in the experiment with SK-OV-3 ovarian was 135%; in the experiment on IGROV1 ovarian, 61.9%; in the experiment with OVCAR-3 ovarian, 99.8%; in the experiment on HS 578T breast, 101%; with NCI/ADR-RES ovarian it was 99.8%; with T-47D breast, 59.3%.
Turning to `COc1cc2nc(-c3ccc(Cl)cc3)cc(OCCCNCC3CCCO3)c2cc1OC` (stereo not drawn), the growth was 67.1% in the experiment on EKVX NSCLC; 47.3% in the experiment with SN12C renal; 57.3% in the experiment with UO-31 renal; 46.6% in the experiment on ACHN renal; 17.3% in the experiment on CAKI-1 renal; 47.9% in the experiment on A498 renal. Moreover, the growth in the experiment on CCRF-CEM leukemia was 49.1%; in the experiment with MOLT-4 leukemia, 40.6%; in the experiment on SR leukemia, 19.5%; in the experiment on OVCAR-8 ovarian, 42.2%; with OVCAR-5 ovarian, 50.1%; with OVCAR-4 ovarian it was 79.4%. Further, the growth is 88.4% in the experiment with SK-OV-3 ovarian; 33.7% in the experiment with IGROV1 ovarian; 87.7% in the experiment with OVCAR-3 ovarian; 76.6% in the experiment on HS 578T breast; 46.8% with NCI/ADR-RES ovarian; 77.1% with T-47D breast.
For `c1ccc2c(NCCCN3CCOCC3)c3oc4ccccc4c3nc2c1`, the growth was -19.6% (active) in the experiment on EKVX NSCLC; 3.3% (active) in the experiment on SN12C renal; -79.6% (active) in the experiment on UO-31 renal; -9% (active) in the experiment with ACHN renal; -27% (active) with CAKI-1 renal; -86.9% (active) in the experiment with A498 renal. Moreover, the growth was 12% with CCRF-CEM leukemia; -4.43% (active) in the experiment with MOLT-4 leukemia; -12.1% (active) in the experiment on SR leukemia; -71.7% (active) in the experiment with OVCAR-8 ovarian; 1.26% (active) in the experiment with OVCAR-5 ovarian; 7.86% (active) in the experiment on OVCAR-4 ovarian. The growth in the experiment with SK-OV-3 ovarian was -9.67% (active); with IGROV1 ovarian, -16.7% (active); in the experiment on OVCAR-3 ovarian, -19.6% (active); in the experiment with HS 578T breast, 5.28% (active); with NCI/ADR-RES ovarian, 7.98% (active); in the experiment on T-47D breast it was 21.1%.
Consider `CCOC(=O)c1c(Nc2ccccc2)nn2c(-c3ccco3)c(C#N)cnc12`, for which the growth with EKVX NSCLC was 75.7%; in the experiment on SN12C renal, 92.9%; in the experiment on UO-31 renal, 71%; with ACHN renal, 56.5%; in the experiment on CAKI-1 renal, 90.1%; with A498 renal, 45.1%. Moreover, the growth in the experiment on CCRF-CEM leukemia is 82.4%; in the experiment on MOLT-4 leukemia it was 92.2%; in the experiment on RPMI-8226 leukemia, 79.3%; in the experiment with OVCAR-8 ovarian it was 82.1%; in the experiment on OVCAR-5 ovarian it was 109%; in the experiment on OVCAR-4 ovarian, 86.6%. In addition, the growth was 109% in the experiment with SK-OV-3 ovarian; 100% in the experiment with IGROV1 ovarian; 131% in the experiment with OVCAR-3 ovarian; 72% with HS 578T breast; 80% with NCI/ADR-RES ovarian; 87.8% with T-47D breast.
